Vif-A3G inh = blocks the Vif interaction with human APOBEC3G | actives 0.076% (n = 410,000) | Potency, µM (series often up to 46.1 µM), without a hit: at the top dose activity, negative = active, actives largely listed as inhibitors | Q9HC16 | HeLa A3G-eYFP + Vif (tagged APOBEC3G with the HIV-1 protein that degrades it), YFP fluorescence, overnight | AID 602310; note: % is set by controls: 0 for no effect and ±100 for the full control effect; nearly all actives have a fitted effect of over 60% in size
Target sequence (Q9HC16 whole entry, looked up): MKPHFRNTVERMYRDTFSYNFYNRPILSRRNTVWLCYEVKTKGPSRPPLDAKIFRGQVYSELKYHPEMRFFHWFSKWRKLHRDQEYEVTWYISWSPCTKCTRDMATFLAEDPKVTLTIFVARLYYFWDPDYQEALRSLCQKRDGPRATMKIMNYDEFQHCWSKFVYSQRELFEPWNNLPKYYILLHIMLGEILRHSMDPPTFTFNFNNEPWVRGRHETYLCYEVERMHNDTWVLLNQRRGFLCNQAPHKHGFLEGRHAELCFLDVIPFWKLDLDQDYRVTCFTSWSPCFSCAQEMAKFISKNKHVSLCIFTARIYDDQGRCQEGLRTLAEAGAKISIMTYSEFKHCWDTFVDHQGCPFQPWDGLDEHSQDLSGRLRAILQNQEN
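HeLa cells stably expressing Vif and C-terminally eYFP-tagged A3G, seeded overnight at 37 deg C, then exposed to compound by pintool overnight at 37 deg C. Rise in yellow fluorescence (Ex 488/Em 500-530, Acumen) marks blocked Vif-driven A3G degradation.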
Epigenetic derep = derepresses silenced GFP reporter in murine cells; actives 0.2% (n = 280,000); AID 1865; Potency, µM (top dose mostly 53.9 µM), without a hit: at the highest dose GFP activation, most hits filed as activators; murine LDR cells, GFP reporter derepression, 30 h; note: % of control where 0% means no effect; nearly all actives have a fitted effect of over 60% in size
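In this reporter-derepression format, murine cells bearing a silenced integrated CMV-GFP locus incubate with test compound (30 h, 37 C), then are washed and imaged; fluorescent objects of 20–120 um count as induced cells.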
GLS inhibitor = inhibitors of human glutaminase (GLS); O94925; actives 0.21% (n = 410,000); Potency, µM (doses to about 45.5 µM), inactives show at the top dose activity change, negative = inhibition, hits mostly inhibitors; GLS enzymatic activity, qHTS titration; AID 624170; note: % is set by controls: 0 for no effect and ±100 for the full control effect
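hKGA in 45 mM KH2PO4 pH 8.2, 0.02% Tween-20 with pin-transferred compounds; 1 mM L-glutamine (stock) plus glutamate oxidase/HRP/Amplex Red coupling added. Fluorescence read initially and after 30 min at RT.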
PINK1 expr mod = modulators of PINK1 expression; actives 0.2% (n = 410,000); Potency, µM (top dose mostly 76.6 µM), for the others: at the top dose activation (PINK1 increase), most hits filed as activators; PINK1 immunofluorescence, high-content cytometry, 24 h; active = well fitted activation curve with a large enough effect; inconclusive = small, poorly fitted or top-dose-only effect; cell line not stated here; note: % of control where 0% means no effect; nearly all actives have a fitted effect of over 65% in size
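Decision-based qHTS: stable cells, 24 h exposure to five compound concentrations, CCCP as control. Fixed cells stained for PINK1 plus nuclear, mitochondrial and cell markers, cytometer read.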
Vif-A3F inh = inhibitors of Vif-A3F interaction; HeLa A3F-eYFP + Vif (tagged APOBEC3F with the HIV-1 protein that degrades it), YFP fluorescence increase; Potency, µM (series often up to 46.1 µM), for inactives: at the top dose activity, negative = active; actives 0.2% (n = 390,000); AID 602313; note: % of control where 0% means no effect; nearly all actives have a fitted effect of over 65% in size
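HeLa cells stably expressing A3F-eYFP plus Vif, plated and incubated overnight at 37 deg C, then exposed to compounds overnight at 37 deg C. Blocked degradation read as raised yellow fluorescence (Ex 488/Em 500-530).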
The depositor's hits bear a star; ? = inconclusive; nt = no result shown; [ ] = another dose, or the depositor's remark. An excerpt weighted towards active compounds, which were near 0.7% of everything screened. Unless noted, calls come from the whole dose curve; as a rule, active = well fitted curve in the direction sought with a large enough effect; inconclusive = small, poorly fitted or top-dose-only effect, or another doubt; inactive = no such curve, though single readings can be large; an effect the other way counts as inactive or inconclusive. Potency is the fitted concentration of half-maximal effect.

SMILES | Vif-A3G inh | Epigenetic derep | GLS inhibitor | PINK1 expr mod | Vif-A3F inh
CCC(C)c1ccc(C(C)NC(=S)NCc2ccc(F)cc2)cc1 (stereo not drawn) | 5% | nt | 15% | ? | -11%
Oc1cc(-c2ccc(N3CCCCC3)nc2)cc2cccnc12 | 3% | nt | -4% | 13µM* | ?
COc1ccc(-c2cc(C(F)F)n3ncc(C(=O)Nc4cc(C)on4)c3n2)cc1 | 1% | 0% | 0.71µM* | 7% | 2%
Cc1c(C(=O)Nc2nonc2-c2ccc(F)cc2)oc2ccc(F)cc12 | -8% | nt | 2% | 28µM* | -23%
N#C/C(=C/c1ccc(N2CCCCCC2)o1)c1ccc(F)cc1 | ? | nt | 0% | 21% | 28µM*
COc1ccc(Cc2c(-c3cccc(Br)c3)nc3ccc(Cl)cn23)c(C)c1 | -12% | nt | 27% | 2% | nt
O=C(Nc1ccc(N2CCN(c3ccc(O)cc3)CC2)cc1)Oc1ccccc1 | -16% | 5% | 16% | 4%[38.3 µM] | 2%
COC(=O)CCC(=O)OC1(C)C(=O)C2=COC(c3ccc(OC)cc3)=CC2=C(Br)C1=O (stereo not drawn) | -2% | 0% | ? | 0% | -3%
CN1C(=O)N(C)c2ccc(C=O)c3cccc1c23 | 0% | -1% | -6% | -4% | 11µM*
ClC(Cl)(Cl)c1nc2ccccc2n2nncc12 | -22% | nt | 11µM* | -2% | -3%
Nc1ccc(N)c(C(=O)O)c1 | 4% | -1% | 5.6µM* | -1% | ?
COc1cc(N2CCCC2)c(OC)cc1/C=C(/C#N)c1cccc(F)c1 | 5µM* | 3.2µM* | -1% | 17% | ?
C=C(/C=C/c1ccc(N(C)C)cc1)c1nc2ccccc2s1 | 11µM* | nt | nt | 10µM* | nt
COc1ccc(C(=O)/C(C#N)=N/Nc2ccccc2[N+](=O)[O-])cc1 | ? | 0% | -5% | ? | -8%
O=C(N/N=C/c1c(O)n(-c2ccc(Cl)cn2)c(=O)c2ccccc12)C1CC1 | -1% | 0% | ? | -1% | -19%
Cc1cc2ccccn2c1C(=O)c1ccc(N/N=C/c2ccc(C(=O)O)cc2)c([N+](=O)[O-])c1 | -12% | 0% | 10µM* | 0% | -2%
C=CCNC(=S)N/N=C(\C)c1ccc(OC)cc1 | 1% | ? | 13% | 1% | 10µM*
CCOc1cc([N+](=O)[O-])cc2c1C(=O)Nc1ccccc1O2 | ? | ? | -12% | 8% | 22µM*
Cc1[nH]c2ccccc2c1/C=N/Nc1ccc([N+](=O)[O-])cc1 | 10µM* | 3% | ? | 3% | 10µM*
O=C(Nc1cccc(C(F)(F)F)c1)Oc1ccccc1N1CCOCC1 | 1% | 2% | 20% | 1% | 5%
CCOC(=O)C1C(=O)C=C(c2ccc(C)cc2)CC1c1ccccc1 (stereo not drawn) | -1% | -2%[10.1 µM] | -11% | 1% | -12%
Cc1c(C(=O)N(C)Cc2cscn2)sc2ncnc(NC[C@H]3CCc4ccccc4O3)c12 | nt | nt | nt | 0% | nt
CC(CCc1ccccc1)NC(=O)CN1CCN(c2ccc(O)cc2)CC1 (stereo not drawn) | 2% | -4% | 10µM* | 0% | 2%
COc1ccc(C(=O)N2CCC3(CC2)c2ccccc2[C@@H](NC(=O)c2ccccn2)[C@@H]3OC)c(O)c1 | nt | nt | nt | -1% | nt
Cc1[nH]c2ccccc2c1/C=C/c1cc[n+](C)cc1 | 3.2µM* | 14µM* | 5% | ? | ?
SMILES | Vif-A3G inh | Epigenetic derep | GLS inhibitor | PINK1 expr mod | Vif-A3F inh
CCCN1C(=O)/C(=C/c2ccc(N3CCCC3)c(C)c2)NC1=S | ? | 1µM* | -6% | 10% | ?
N#C/C(=C\c1sc(N2CCOCC2)nc1-c1ccccc1)C(=O)Nc1cccc2ccccc12 | nt | 13µM* | nt | nt | nt
CCC1(C2CCN(C(=O)c3ccc(C)cc3C)CC2)NC(=O)N(CCc2scnc2C)C1=O (stereo not drawn) | nt | nt | nt | -1% | nt
N[C@@H](C(=O)N[C@H]1C(=O)N2C(C(=O)O)=C(Cl)CC[C@H]12)c1ccccc1 | nt | nt | 1% | nt | nt
COCc1c(C(=O)N2CCN(C(C)C)CC2)cnn1-c1nccc(-c2cc(C)sc2C)n1 | nt | nt | nt | -1% | nt
Cc1ccc2nc(SCC(=O)Nc3ccc4sc(C)nc4c3)c(C#N)cc2c1 | -4% | 5.6µM* | -2% | ? | 11µM*
COC(=O)C1=C(C)NC(C)=C(C(=O)O[C@H]2CCN(Cc3ccccc3)C2)C1c1cccc([N+](=O)[O-])c1 (stereo partly drawn) | nt | nt | 15% | nt | nt
N#Cc1c(C(F)(F)F)cc(-c2cccs2)nc1SCC(=O)Nc1ccc(Cl)cc1 | 10µM* | 10µM* | 2% | 2% | ?
COCC(C)N=C1NN=C(c2cc(C)n(Cc3ccccc3Cl)c2C)CS1 (stereo not drawn) | -1% | -2% | 7% | 35µM* | 4%
COCC(C)NCc1cc2ccc(OC)cc2nc1N1CCN(c2ccc(F)cc2)CC1 (stereo not drawn) | nt | nt | nt | 4% | nt
Cc1ccc(CNc2ncnc3sc(C(=O)N4CCC[C@H]4C(N)=O)c(C)c23)o1 | nt | nt | nt | -1% | nt
Cc1ccc(S(=O)(=O)Nc2nc3ccccc3nc2Nc2cccc(S(=O)(=O)N3CCCC3)c2)cc1 | -268% | 1% | 1% | ? | 7.1µM*
O=C1c2cccc3c(N4CCCCC4)ccc(c23)C(=O)N1c1ccccc1O | 14% | ? | 10% | 5% | 8.9µM*
Cc1ccc(/C=C2\SC(N3CCCC3)=NC2=O)cc1 | nt | -5% | nt | nt | nt
O=C1c2cccc3cccc(c23)C(=O)N1c1ccc(O)cc1 | -3% | nt | -9% | 4% | -1%
COc1ccc2cc(CNCc3ccccc3Cl)c(N3CCCC(CO)C3)nc2c1 (stereo not drawn) | nt | nt | nt | 0% | nt
COC(=O)COc1ccc(-c2nnc(Nc3ccc(O)cc3)c3ccccc23)cc1 | -9% | ? | 37% | -2% | 1%
O=C(NCCc1nnc2n1CCN(Cc1ccc(F)c(F)c1)CC2)c1ccoc1 | nt | nt | nt | 2% | nt
COc1ccc(OC)c(C2C3CN(C(C)C)CC=C3C(C#N)=C(N)C2(C#N)C#N)c1 (stereo not drawn) | -13% | -1% | 13% | 40µM* | -15%
CCOc1cc(N2C(=O)CC3CS(=O)(=O)CC32)c(OCC)cc1NC(=O)c1ccccc1 (stereo not drawn) | -1% | 0% | 22µM* | -3% | -10%
O=C(Nc1cccc(S(=O)(=O)N2CCCCC2)c1)c1ccccc1NS(=O)(=O)c1ccc(F)cc1 | -7% | 3% | 12% | 14µM* | -3%
COc1ccc(-c2nc3cnc(Nc4ccccc4)nc3n(CCC#N)c2=O)cc1 | nt | nt | nt | 11µM* | nt
COc1cc(OC)c(C2Nc3cccc4cccc(c34)N2)c(OC)c1 | -1% | nt | -4% | 0% | 11µM*
Cc1ncc2c(c1CNC(=O)/C=C/c1cccs1)CCN(C(=O)c1c(C)noc1C)C2 | nt | nt | nt | 0% | nt
CC(C)C(NS(C)(=O)=O)c1nnc2n1CCN(Cc1ccc(Cl)cc1)CC2 (stereo not drawn) | nt | nt | nt | 2% | nt
